± gives the standard deviation.
The sequences below were run on EfPiwi piRISC loaded with L1MC piRNA (26 nt) (assay: pre-steady-state target cleavage rate (min^-1); auxiliary factor: 500 nM Ephydatia muelleri Gtsf1; guide: L1MC piRNA 5'p-UAACUAAAUACUAUGCAAGCUGUAGG; MIWI and MILI are mouse PIWI proteins and EfPiwi is from a freshwater sponge; tags in brackets are library labels; higher = faster piRNA-guided slicing of the target).
Summary of the method: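 With or without 500 nM GTSF1 partner protein, 1 nM active affinity-purified piRISC carrying one synthetic guide was mixed with 0.1 nM transcribed, DNA-blocked target RNA library in HEPES–potassium acetate buffer at 33 °C for 0–8 or 0–960 min. Uncleaved targets were sequenced and normalised to depth and to weakly complementary targets, three trials were pooled, and k3 was capped at 0.0001 min^-1. The pre-steady-state cleavage rate came from a burst-and-steady-state fit.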
In the case of UCCUGGAACAGCUAGCAAAGUAUUUAGUUA, the “pre-steady-state target cleavage rate” value is reported as 0.00366 ± 0.0025. UCCUGGAUCAGCUUGCAAUGUAUUUAGUUA was tested, and the “pre-steady-state target cleavage rate” value was 0.00462 ± 0.0039. For UCCUGGAUCAGCGUUGCAUAGUAUUUAGUUA, the “pre-steady-state target cleavage rate” value was 0.021 ± 0.0057. With UCCUGCUACAGCUUGGUUAGUAUUUAGUAA the “pre-steady-state target cleavage rate” value was 0.00273 ± 0.0024. With UCCUGCUAGAGCUUGCAUUGUAUUUAGUUA the “pre-steady-state target cleavage rate” value was 0.00751 ± 0.0022. For UCCUGCAACAGCUUGCUUAGUAUUUAGUUA, the “pre-steady-state target cleavage rate” value was 0.0143 ± 0.0036. For UCCUGGUUCAGCUUGCAAAGUAUUUAGUUA, the “pre-steady-state target cleavage rate” value was 0.0681 ± 0.019. For UCCUGGAUCAGACUUGCAUAGUAUUUAGUUA, the “pre-steady-state target cleavage rate” value was 0.0293 ± 0.009. In the case of UCCUGGAUGAGCUUGCAUAGUAUUUUAGUUA, the “pre-steady-state target cleavage rate” value is reported as 0.00631 ± 0.0035. “UCCUGGAUGUCGAUGCAUAGUAUUUAGUUA [g2:g17:cont:t1A]” was tested, and the “pre-steady-state target cleavage rate” value was 0.00648 ± 0.0023. With UCCUGGAUGUGGAUGCAUAGUAUUUAGUUA the “pre-steady-state target cleavage rate” value was 0.00943 ± 0.0037. For UCCUGCUACACCUUGCAUAGUAUUUAGUUA, the “pre-steady-state target cleavage rate” value was 0.0124 ± 0.0048. For UCCUGGUUCAGCUUGCAUAGUUUUUAGUUA, the “pre-steady-state target cleavage rate” value was 0.00498 ± 0.0023. “UCCUGGAACAGCUUGCAUAGUAUUUAGUUA [g2:g23:cont:t1A]” was tested, and the “pre-steady-state target cleavage rate” value was 0.0806 ± 0.018. In the case of UCCUGGUUGUGCUUGCAUAGUAUUUAGUAA, the “pre-steady-state target cleavage rate” value is reported as 0.00401 ± 0.0038. UCCUGCUACAGCUUGCAUAGUAUUUGAGUUA was tested, and the “pre-steady-state target cleavage rate” value was 0.0068 ± 0.0022. With UCCUGGAACAGCUUGCAUAGUAUUGUAGUUA the “pre-steady-state target cleavage rate” value was 0.00741 ± 0.0027. For UCCUCCUACAGCUUGGAUAGUAAUUAGUUA, the “pre-steady-state target cleavage rate” value was 0.0274 ± 0.0089. For UCCUGCUUCAGCUUGCAAAGUAUUUAGUUA, the “pre-steady-state target cleavage rate” value was 0.0683 ± 0.018. In the case of UCCUGGAACAGCUUGCUUAGUAAUUAGUUA, the “pre-steady-state target cleavage rate” value is reported as 0.00639 ± 0.0027. In the case of UCCUGGUACAGUUGCAUAGUAUUUAGUUA, the “pre-steady-state target cleavage rate” value is reported as 0.0124 ± 0.0051. UCCUGGAACAGCUAGCAUAGUAUUUAGUAA was tested, and the “pre-steady-state target cleavage rate” value was 0.00289 ± 0.0015. In the case of UCCUGGUACAGCUUGCAUAGUGUUUAGUUA, the “pre-steady-state target cleavage rate” value is reported as 0.00794 ± 0.0028.
